Compound activity: PubChem BioAssay, National Center for Advancing Translational Sciences (NCATS)
Sfp PPTase inh = qHTS Assay for Inhibitors of Bacillus subtilis Sfp phosphopantetheinyl transferase (PPTase) | 310,000 compounds, 3.5% hits | Potency, µM, actives largely listed as inhibitors | 4'-phosphopantetheinyl transferase ffp (Bacillus subtilis), Q9F4F7 | Biochemical Sfp PPTase activity, qHTS;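 note: the enzyme is Sfp with the accession as filed and its product quenches rhodamine fluorescence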
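Step 1, compound plus 15 nM Sfp-PPTase, 15 min, room temperature. Step 2, add rhodamine-CoA (5 uM) and BHQ-2-YbbR (12.5 uM). Step 3, read 525/598 nm fluorescence at 0 and 30 min.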
JMJD2A Tudor inh = qHTS Assay for Inhibitors of JMJD2A-Tudor Domain; Lysine-specific demethylase 4A (Homo sapiens), O75164; AlphaScreen JMJD2A-Tudor / H3K4me3 peptide binding; Potency, µM (doses to about 114 µM), usual class: inhibitors; 390,000 compounds, 4.4% hits; note: nearly all actives have a fitted effect of over 50% in size
BAZ2B inh = qHTS Assay for Inhibitors of BAZ2B; AlphaScreen BAZ2B-H3K14Ac peptide displacement; Potency, µM (top dose mostly 114 µM), hits mostly inhibitors; 360,000 compounds, 4.4% hits; Bromodomain adjacent to zinc finger domain protein 2B (Homo sapiens), Q9UIF8; note: nearly all actives have a fitted effect of over 60% in size
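AlphaScreen displacement: compounds (up to 110uM) incubated 30 min at room temperature with a preformed 50 nM BAZ2B/50 nM biotinylated H3K14Ac peptide complex in PBS pH 7.4 with Tween-20. Donor and acceptor beads at 10 ug/mL final added, 20 min light-protected before reading.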
L3MBTL1 block = qHTS Assay for the Inhibitors of L3MBTL1; Lethal(3)malignant brain tumor-like protein 1 (Homo sapiens), Q9Y468; AlphaScreen L3MBTL1–H3K9me1 peptide binding; Potency, µM (top dose mostly 57.1 µM), hits mostly inhibitors; 230,000 compounds, 0.66% hits; note: nearly all actives have a fitted effect of over 60% in size
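Displacement of a biotinylated histone H3(1-15) peptide monomethylated at Lys9 (75 nM) from L3MBTL1 (50 nM) was measured by AlphaScreen after a 30 min room-temperature compound incubation; cefsulodin titration served as intraplate control.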
HP1b binding inh = HTS for Inhibitors of HP1-beta Chromodomain Interactions with Methylated Histone Tails; AlphaScreen HP1-beta / biotin-H3K9me3 peptide binding; Potency, µM (titrated, usually from 114 µM), actives largely listed as inhibitors; Chromobox protein homolog 1 (Homo sapiens), P83916; 390,000 compounds, 0.56% hits; AID 540317, 2011; note: nearly all actives have a fitted effect of over 70% in size
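AlphaScreen: HP1-beta (50 nM) preformed 30 min with biotin-H3(1-18)K9me3 peptide (50 nM) in PBS pH 7.4, 0.01% Tween-20. Compound added for 30 min at RT, then streptavidin donor/nickel chelate acceptor beads (10 ug/mL) for 30 min.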
G9a block = qHTS Assay for Inhibitors of Histone Lysine Methyltransferase G9a; Histone-lysine N-methyltransferase EHMT2 (Homo sapiens), Q96KQ7; 350,000 compounds, 8.8% hits; Potency, µM (top dose mostly 102 µM), most hits filed as inhibitors; G9a H3K9 monomethylation, AlphaScreen, 2 h; note: nearly all actives have a fitted effect of over 75% in size
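G9a (20 nM) preincubated 15 min RT with compounds, then 500 nM biotinylated H3K9 peptide and 20 uM SAM added; 2 h RT reaction. Monomethyl-H3K9 product detected by AlphaScreen with anti-H3K9me1 antibody, streptavidin donor and anti-rabbit IgG acceptor beads.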
Hits are given with their value; n = inactive; u = inconclusive; x = no result given; [ ] = remark or other dose. An excerpt weighted towards active compounds, which were near 12% of everything screened. Calls come from the whole dose curve; as a rule, active = well fitted curve in the direction sought with a large enough effect; inconclusive = small, poorly fitted or top-dose-only effect, or another doubt; inactive = no such curve, though single readings can be large; an effect the other way counts as inactive or inconclusive.

SMILES	Sfp PPTase inh	JMJD2A Tudor inh	BAZ2B inh	L3MBTL1 block	HP1b binding inh	G9a block
Cc1cccc(-c2nc3c(c(SCC(=O)N4CCOCC4)n2)Cc2c(CO)cnc(C)c2O3)c1	n	u	u	x	n	44.7µM
CCOc1ccccc1OCC(=O)NCc1ccco1	n	u	u	u	n	u
Cc1cc(C)c(S(=O)(=O)N2CCC(N3CCN(Cc4ccc(F)cc4)C(=O)C3=O)CC2)c(C)c1	x	n	n	x	n	n[12.7 µM]
CN1/C(=C/C(=O)CSc2ccccc2C(=O)O)C(C)(C)c2ccccc21	89µM	n	u	n	n	u
Cc1cc2c(s1)c1cnn(Cc3c(F)ccc(Cl)c3F)c(=O)c1n2C	x	n	x	x	x	x
CCc1cnc2c(c1SCC(=O)Nc1ccc(C)cc1C)c(=O)n(C)c(=O)n2C	x	n	n	x	n	n
O=[N+]([O-])c1ccc(Oc2ccc(S(=O)(=O)Nc3ccccc3)cc2)cc1	n	n	n	n	n	u
CCN(CC)S(=O)(=O)c1cccc(-c2nnc(SCc3nnc(-c4cccs4)o3)n2N)c1	n	n	n	n	n	50µM
COc1ccc(N2CCN(C(=O)c3oc4ccccc4c3NC(=O)CCc3cc(OC)no3)CC2)cc1	n	45µM	u	x	n	35µM
Cc1ccc(C(=O)NCC(c2ccco2)S(=O)(=O)c2cccs2)cc1C (centres undefined)	x	n	n	x	n	n
Cc1ccc(NC(=O)CN2CCCC2)cc1Br	n	56µM	u	n	n	50µM
Cc1ccc(NC(=O)CNCc2ccccc2Cl)cc1S(=O)(=O)N(C)C	u	3.2µM	50µM	x	32µM	n
CCOc1cccc(C2C(C(=O)c3cccs3)=C(O)C(=O)N2Cc2cccnc2)c1 (centres undefined)	n	n	n	n	n	56µM
COc1cccc(CN(C)C(=O)CNC(=O)c2ccc(-c3ccccc3)cc2)c1OC	n	n	n	x	n	45µM
O=C(c1ccc(-c2ccc([N+](=O)[O-])cc2Cl)o1)N1CCOCC1	40µM	n	n	n	n	45µM
CCN(CC)C(=O)c1c(NC(=O)c2cccc(C)c2)sc2c1CCC(C)C2 (centres undefined)	x	n	n	x	n	n
Cc1cccc(C)c1N(CC(=O)Nc1cc(Cl)ccc1Oc1ccccc1)S(C)(=O)=O	n	n	n	n	n	13µM
CCc1ccccc1NC(=O)C(C)n1c(=O)cc(C)c2c(C)nn(-c3ccccc3)c21 (centres undefined)	x	n	n	x	n	n
Cc1nccn1CC(=O)c1ccc(O)c(O)c1	x	20µM	56.2µM	n	n	n[0.501 µM]
C/C(=N\NC(=O)c1ccc(Cn2cc([N+](=O)[O-])cn2)o1)c1cccc(NC(=O)c2cccnc2)c1	n	n	n	n	n	n
O=S(=O)(O)c1cc(O)c2c(N=Nc3ccc(Nc4ccccc4)c4c(S(=O)(=O)O)cccc34)cc(S(=O)(=O)O)cc2c1	n	x	x	x	x	u
CC(=O)c1cc2c(cc1NC(=O)CCCC(=O)O)OCO2	n	n	n	n	n	n
COc1ccc(C(=O)N2N=C(c3cccc(OC)c3)CC2(O)C(F)(F)F)cc1 (centres undefined)	50µM	n	n	n	n	n
CC1=C(C(N)=O)C(c2ccccc2Br)n2ncnc2N1 (centres undefined)	x	n	n	x	n	n
CCc1ccc(OCC(=O)NNC(=S)NC(=O)C2CCCCC2)c(Br)c1	n	u	n	x	n	u
SMILES	Sfp PPTase inh	JMJD2A Tudor inh	BAZ2B inh	L3MBTL1 block	HP1b binding inh	G9a block
COc1ccc(CNC(=O)c2ccc(CSc3nc4ccncc4n3Cc3ccccc3F)cc2)cc1	x	n	n	x	n	n
Cc1ccc(-c2nc3n(n2)C(c2ccccc2Cl)C=C(c2ccc(Cl)cc2)N3)cc1 (centres undefined)	x	n	n	x	n	n
COc1ccc(CN2C(=O)c3cccnc3C2Nc2ccc(OC)c(Cl)c2)cc1 (centres undefined)	n	50µM	u	n	n	u
Cc1cccc(NC(=O)c2sc3nc(-c4ccccc4)cn3c2C)n1	u	n	n	n	n	u
CCCCNCCCOc1cccc(Cl)c1	n	n	n	n	n	n[12.7 µM]
O=C(O)c1ccc(COc2ccc3c4c(c(=O)oc3c2)CCC4)o1	n	u	u	u	n	40µM
O=c1oc2ccccc2c(Nc2cc3ccccc3cc2O)c1[N+](=O)[O-]	n	u	11µM	n	n	u
CCCCCCC(=O)N(O)C1CC(=O)N(c2ccc(Br)cc2)C1=O (centres undefined)	22.4µM	25.1µM	n	x	n	0.631µM
O=C1c2cccnc2C(=O)N1c1cccc([N+](=O)[O-])c1	n	u	56µM	x	n	n
Cc1nnc(SCC(=O)NNC(=O)c2ccccc2)n1-c1ccccc1	n	50.1µM	n	n	n	n
CCOc1ccccc1OCC(=O)Nc1cc(S(=O)(=O)N2CCCCC2)ccc1N1CCN(CC)CC1	x	n	n	n	n	3.5µM
CCNc1nc(NCC)n2c(SCC(=O)Nc3ccc(Br)cc3F)nnc2n1	x	u	u	n	u	7.08µM
Oc1ccc(/C=N/N=C/c2ccc(O)c(O)c2)cc1O	n	7.94µM	10µM	8.91µM	n	35.5µM
NC[C@H]1O[C@@H](n2cnc3c(N)ncnc32)[C@H](O)[C@@H]1O	x	x	x	x	x	n
COc1ccccc1NC(=O)c1nc[nH]c1C(=O)Nc1ccccc1OC	56.2µM	n	u	n	u	11.2µM
O=[N+]([O-])c1cc(CN2CCC(O)CC2)ccc1Cl	n	0.89µM	50µM	n	u	13µM
CCc1ccc2nc(NC(=O)Cn3cnc4ccccc4c3=O)sc2c1	n	n	n	n	n	u
Cc1nc2cc(C(=O)O)ccc2n1-c1ccccc1	n	n	n	n	n	u
COC(=O)c1sc(N2C(=O)C(O)=C(C(=O)c3ccc(C)o3)C2c2ccco2)nc1C (centres undefined)	n	n	n	x	n	x
Cc1c(CN(C)CCc2ccccc2)c(=O)n(-c2ccccc2)n1C	n	3.5µM	u	n	u	4µM
